Results as given in PubChem BioAssay AID1159580 (chemical genetic matrix, 2015).
Screen size: about 5,500 compounds; about 2,000 (36%) were called active. Another 18% or so got no clear call; they are omitted. Rule as the data show it: active = normalized growth mostly below about 0.91 (no sharp cut-off); inconclusive = no clear call, values can overlap the other calls; inactive = mostly above about 0.92. The list shows a part of the results.

Assay: chemical genetic growth profiling, strain panel (AID 1159580);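 also: tested at 20 µM; growth read once vehicle control cultures reached saturation at 30 °C; 1 = growth at the plate median or of vehicle wells; lower values mean less growth of the strain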
Settings: growth OD

Measured: normalized growth

CC(=O)O[C@@H]1CC2C(C)(C)[C@H](O)CC[C@]2(C)C2CC[C@@]3(C)[C@H](c4ccoc4)OC(=O)C4OC43[C@@]21C (some centres not stated)
inactive: S. cerevisiae deletion strains, locus YJR066W, strain TOR1, hits give low values 1 | S. cerevisiae deletion strains, locus YJR075W, strain HOC1, hits give low values 1 | S. cerevisiae deletion strains, locus YKL009W, strain mrt4, hits give low values 0.963 | S. cerevisiae deletion strains, locus YKL068W, hits give low values 0.991 | S. cerevisiae deletion strains, locus YKL085W, strain MDH1 (second series), hits give low values 0.99 | S. cerevisiae deletion strains, locus YKL085W, strain MDH1, hits give low values 0.99 | S. cerevisiae deletion strains, locus YKL160W, strain elf1, hits give low values 0.989 | S. cerevisiae deletion strains, locus YKR001C, strain vps1, hits give low values 0.969 | S. cerevisiae deletion strains, locus YKR026C, strain gcn3, hits give low values 0.992 | S. cerevisiae deletion strains, locus YKR091W, strain srl3, hits give low values 1.01 | S. cerevisiae deletion strains, locus YLL001W, strain dnm1, hits give low values 1.03 | S. cerevisiae deletion strains, locus YLL026W, hits give low values 1.01 | S. cerevisiae deletion strains, locus YLL041C, strain sdh2, hits give low values 1.01 | S. cerevisiae deletion strains, locus YLR027C, strain aat2, hits give low values 1.01 | S. cerevisiae deletion strains, locus YLR039C, strain RIC1, hits give low values 1.01 | S. cerevisiae deletion strains, locus YLR058C, strain SHM2, hits give low values 1 | S. cerevisiae deletion strains, locus YLR102C, strain apc9, hits give low values 0.989 | S. cerevisiae deletion strains, locus YLR113W, strain HOG1, hits give low values 1.08 | S. cerevisiae deletion strains, locus YLR221C, strain rsa3, hits give low values 1.02 | S. cerevisiae deletion strains, locus YLR258W, strain gsy2, hits give low values 1.02 | S. cerevisiae deletion strains, locus YLR262C, strain YPT6 (second series), hits give low values 1 | S. cerevisiae deletion strains, locus YLR262C, strain YPT6, hits give low values 1.05 | S. cerevisiae deletion strains, locus YLR268W, strain sec22, hits give low values 0.984 | S. cerevisiae deletion strains, locus YLR320W, strain mms22, hits give low values 1.03 | S. cerevisiae deletion strains, locus YLR342W, strain FKS1 (second series), hits give low values 1.06 | S. cerevisiae deletion strains, locus YLR342W, strain FKS1, hits give low values 1.01 | S. cerevisiae deletion strains, locus YLR357W, strain rsc2, hits give low values 1.03 | S. cerevisiae deletion strains, locus YLR370C, strain arc18, hits give low values 1.01 | S. cerevisiae deletion strains, locus YLR371W, strain rom2, hits give low values 0.975 | S. cerevisiae deletion strains, locus YLR384C, strain iki3, hits give low values 1.02 | S. cerevisiae deletion strains, locus YLR418C, strain cdc73, hits give low values 0.984 | S. cerevisiae deletion strains, locus YML016C, strain PPZ1, hits give low values 0.982 | S. cerevisiae deletion strains, locus YML032C, strain rad52, hits give low values 0.975 | S. cerevisiae deletion strains, locus YML120C, strain ndi1, hits give low values 1.03 | S. cerevisiae deletion strains, locus YML124C, strain tub3, hits give low values 0.988 | S. cerevisiae deletion strains, locus YMR058W, strain fet3, hits give low values 1.03 | S. cerevisiae deletion strains, locus YMR078C, strain ctf18, hits give low values 0.972 | S. cerevisiae deletion strains, locus YMR125W, strain sto1, hits give low values 1 | S. cerevisiae deletion strains, locus YMR129W, hits give low values 1 | S. cerevisiae deletion strains, locus YMR205C, strain PFK2, hits give low values 1.04 | S. cerevisiae deletion strains, locus YMR223W, strain ubp8, hits give low values 0.995 | S. cerevisiae deletion strains, locus YMR231W, strain pep5, hits give low values 1.01 | S. cerevisiae deletion strains, locus YMR307W, strain GAS1, hits give low values 0.977 | S. cerevisiae deletion strains, locus YNL067W, strain RPL9B, hits give low values 1.02 | S. cerevisiae deletion strains, locus YNL071W, strain lat1, hits give low values 0.994 | S. cerevisiae deletion strains, locus YNL128W, strain TEP1, hits give low values 0.975 | S. cerevisiae deletion strains, locus YNL153C, strain GIM3, hits give low values 1.01 | S. cerevisiae deletion strains, locus YNL183C, strain NPR1, hits give low values 1.01 | S. cerevisiae deletion strains, locus YNL209W, strain ssb2, hits give low values 1.01 | S. cerevisiae deletion strains, locus YNL233W, strain BNI4, hits give low values 1.04 | S. cerevisiae deletion strains, locus YNL248C, strain rpa49, hits give low values 0.979 | S. cerevisiae deletion strains, locus YNL250W, strain rad50, hits give low values 1 | S. cerevisiae deletion strains, locus YNL271C, strain bni1, hits give low values 0.991 | S. cerevisiae deletion strains, locus YNL298W, strain CLA4, hits give low values 0.992 | S. cerevisiae deletion strains, locus YNL307C, strain MCK1, hits give low values 0.995 | S. cerevisiae deletion strains, locus YNL322C, strain KRE1 (second series), hits give low values 1.01 | S. cerevisiae deletion strains, locus YNL322C, strain KRE1, hits give low values 1.01 | S. cerevisiae deletion strains, locus YNR049C, strain mso1, hits give low values 1.01 | S. cerevisiae deletion strains, locus YNR052C, strain pop2, hits give low values 0.997 | S. cerevisiae deletion strains, locus YOL012C, strain htz1 1.17 | S. cerevisiae deletion strains, locus YOL147C, strain pex11, hits give low values 0.992 | S. cerevisiae deletion strains, locus YOR001W, strain rrp6, hits give low values 0.994 | S. cerevisiae deletion strains, locus YOR061W, strain CKA2, hits give low values 0.94 | S. cerevisiae deletion strains, locus YOR069W, strain VPS5, hits give low values 1 | S. cerevisiae deletion strains, locus YOR070C, strain gyp1, hits give low values 1.01 | S. cerevisiae deletion strains, locus YOR080W, strain dia2, hits give low values 1.01 | S. cerevisiae deletion strains, locus YOR083W, strain WHI5, hits give low values 0.979 | S. cerevisiae deletion strains, locus YOR106W, strain vam3, hits give low values 1 | S. cerevisiae deletion strains, locus YOR136W, strain idh2, hits give low values 0.998 | S. cerevisiae deletion strains, locus YOR144C, strain elg1, hits give low values 0.984 | S. cerevisiae deletion strains, locus YOR184W, strain ser1, hits give low values 0.975 | S. cerevisiae deletion strains, locus YOR231W, strain MKK1, hits give low values 1.09 | S. cerevisiae deletion strains, locus YOR265W, strain rbl2, hits give low values 1.01 | S. cerevisiae deletion strains, locus YOR270C, strain vph1, hits give low values 0.912 | S. cerevisiae deletion strains, locus YOR290C, strain snf2, hits give low values 0.985 | S. cerevisiae deletion strains, locus YOR316C, strain cot1, hits give low values 0.977 | S. cerevisiae deletion strains, locus YPL051W, strain arl3, hits give low values 1 | S. cerevisiae deletion strains, locus YPL078C, strain atp4, hits give low values 0.973 | S. cerevisiae deletion strains, locus YPL106C, strain sse1, hits give low values 1.03 | S. cerevisiae deletion strains, locus YPL240C, strain hsp82, hits give low values 1 | S. cerevisiae deletion strains, locus YPL256C, strain CLN2, hits give low values 1.08 | S. cerevisiae deletion strains, locus YPR119W, strain clb2, hits give low values 0.992 | S. cerevisiae deletion strains, locus YPR141C, strain kar3, hits give low values 0.962 | S. cerevisiae deletion strains, locus YPR163C, strain tif3, hits give low values 0.984 | S. cerevisiae deletion strains, locus YPR167C, strain met16, hits give low values 0.998 | S. cerevisiae deletion strains, strain wtn01, hits give low values 0.959 | S. cerevisiae strains, strain wild type, hits give low values 1
